# Measurements published in PubChem BioAssay (NCI).
# Values joined by “and” are separate entries in the source; they are usually repeats but may differ in a detail not shown here. Identical values can stand only once. The panel holds about 83,000 compounds, 20% with a hit somewhere; the sample as a whole holds those more often.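 Interpretation: 100, growth as untreated; towards 0, rising growth inhibition; 0, no net growth; 0 to -100, cell death. Compounds scoring below 10 were considered active.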 Active and inactive are the calls of the source.
# Tested on: MDA-MB-468 breast
# Test: NCI-60 one-dose screen, 48 h (100 = growth as untreated, 0 = no growth, -100 = all killed)
# Conditions: 10 µM unless noted
row,Compound,growth
1,CCCCN(CCCC)CC(CN(CC)CC)OC(=O)Nc1ccccc1 (stereo not given),90% (inactive)
2,C(=C\c1nc2ccccc2[nH]1)/c1nc2ccccc2[nH]1,106% (inactive)
3,O=C(Nc1ccc(OCc2nnc(-c3ccc(Cl)cc3)o2)c(F)c1)Nc1ccc(Cl)c(Cl)c1,43.2% (inactive)
4,CC1(C)CC[C@]2(C(N)=O)CC[C@]3(C)C(=CC[C@@H]4[C@@]5(C)C/C(=C/c6cccnc6)C(=O)C(C)(C)[C@@H]5CC[C@]43C)[C@@H]2C1,-17.1% [100 µM] (active)
5,CCCCC[C@H]1C/C=C2/C(=O)C=C[C@@H]2C/C=C\CCCC(=O)O[C@@H](CCCCC)C/C=C2/C(=O)C=C[C@@H]2C/C=C\CCCC(=O)O1,-27.8% (active)
6,O=C1CCC(=O)N1CC1CC2CCC1C2 (stereo not given),104% (inactive) and 90.6% (inactive)
7,Cc1[nH]n(C(N)=S)c(=O)c1N=Nc1ccc(S(=O)(=O)Nc2ccncn2)cc1,86.4% (inactive)
8,O=[N+]([O-])c1cc2c(cc1Br)-c1ccccc1C2,16.7% (inactive)
9,COc1cc(/C=C/C(=O)CC(=O)/C=C/c2cc(Br)c(OC)c(OC)c2)cc(Br)c1OC,97.2% (inactive)
10,COC(=O)C1(C)COP(=O)(NC23CC4CC(CC(C4)C2)C3)OC1 (stereo not given),110% (inactive)
11,COC1=CC(c2ccc[nH]2)=N/C1=C\c1[nH]c(C)c(C(=O)CCCCC(=O)Nc2ccccc2)c1C,-10.7% (active)
12,O=S(=O)(O)c1ccc(Cl)cc1,105% (inactive)
13,COc1cc2oc(-c3cccc(C(=O)Nc4ccc(Cl)cc4)c3)cc(=O)c2c(O)c1OC,43.7% (inactive)
14,COc1ccc(Cn2cc3c(c2-c2cc(OC)c(OC)c(OC)c2)CCc2c(CN4CCCC4)noc2-3)cc1,50.7% (inactive)
15,CNc1cccc2c1C(=O)c1cccc(N)c1C2=O,46.1% (inactive)
16,COCCNC(=O)c1ccc(-c2nc3ccc4[nH]ncc4c3c3c2CCCC3)cc1,4.81% (active)
17,NC(N)=Nc1ccc(Nc2cccc(Oc3ccc(Cl)c(C(F)(F)F)c3)c2)cn1,8.19% (active)
18,CN(C)CCOC(=O)Nc1ccc(Cc2ccc(NC(=O)OCCN(C)C)cc2)cc1,40.4% [100 µM] (inactive)
19,CCC(C)[C@H]1OC(=O)[C@H](C(C)C)N(C)C(=O)[C@@H](C(C)C)OC(=O)[C@H](C(C)C)N(C)C(=O)[C@@H](C(C)CC)OC(=O)[C@H](C(C)C)N(C)C1=O (stereo not given in full),-0.281% (active)
20,Nc1ccc(S(=O)(=O)O)c2cc(S(=O)(=O)O)cc(O)c12,106% (inactive)

row,Compound,growth
1,CC(=O)Nc1ccc2c(c1)C(=O)c1cccc(C(=O)O)c1-2,90.9% (inactive)
2,COc1ccc(OC)c(-c2cc(-c3ccc(Cl)cc3)c3c(N)c(C(=O)c4ccc(Cl)cc4)sc3n2)c1,117% (inactive)
3,O=C1CS/C(=N/c2nnc(-c3ccc(O)cc3)s2)N1,116% (inactive)
4,COc1ccc2c(c1)c(-c1nn3c(=O)cc(-c4ccccc4)nc3s1)cn2C,20.1% (inactive)
5,O=C(Nc1nc2ccccc2s1)c1cc(-c2ccc(F)cc2)n2nc(-c3ccccc3)cc2n1,118% (inactive)
6,CCCCCCCCCCCCCCCC[N+]1(C)CCN(SN2CC[N+](C)(CCCCCCCCCCCCCCCC)CC2)CC1,52.2% (inactive)
7,CNC(=O)c1cccc(Cn2nc(C)c(NC(=O)c3ccc(COc4ccc(C(F)(F)F)cc4C)cc3)c2C)c1,-6.26% (active)
8,C=C(C)[C@@H]1CC[C@]2(C(=O)NCC#CCN3CCN(C)CC3)CC[C@]3(C)[C@H](CC[C@@H]4[C@@](C)(CCC#N)[C@H](C(=C)C)CC[C@]43C)[C@@H]12,18.7% (inactive)
9,CCCCC[C@H]1C/C=C2/C(=O)C(Cl)=C[C@@H]2C/C=C\CCCC(=O)O[C@@H](CCCCC)C/C=C2/C(=O)C(Cl)=C[C@@H]2C/C=C\CCCC(=O)O1,-46% (active)
10,COc1cccc(C(=O)NNc2nc(N3CCN(C4CCCCC4)CC3)nc(N3CCN(C(c4ccccc4)c4ccccc4)CC3)n2)c1,13.6% (inactive)
11,O=C(O)c1ccc(-n2cc(/C=N/Nc3ccc(Cl)cc3Cl)c(-c3ccccc3)n2)cc1,79.7% (inactive)
12,CC1=CC(=O)N(c2cccc3c(N4C(=O)C=C(C)C4=O)cccc23)C1=O,23.6% (inactive)
13,O=C(/C=C/C12c3ccccc3C(c3ccccc31)C1C(=O)N(c3ccc(Cl)cc3)C(=O)C12)c1ccccn1 (stereo not given),-9.41% (active)
14,COc1ccc2c(c1)O/C(=C\c1ccc([N+](=O)[O-])o1)C2=O,-46.5% (active)
15,COC(=O)Nc1ccc(-c2nc(-c3cccc(OC)c3)c(-c3ccnc(Br)c3)[nH]2)cc1,39.1% (inactive)
16,C=CCn1c(SCC(=O)Nc2ccc(C(=O)/C=C/c3cc(OC)c(OC)c(OC)c3)cc2)nnc1-c1cc(-c2ccc(Cl)cc2)nc2ccccc12,108% (inactive)
17,COc1cc2c(Oc3ccc(NC(=O)C4(C(=O)Nc5ccc(F)cc5)CC4)cc3F)ccnc2cc1OCCCN1CCOCC1,12.1% (inactive)
18,Cc1ccn2c3c(c(C(=O)O)c2c1)C(=O)c1ccccc1C3=O,84.7% (inactive)
19,Nc1c(C(=O)NC2CCCCC2)sc2nc3c(cc12)C(=O)CCC3,86.1% (inactive)
20,C=C(C)[C@@H]1CC[C@]2(C(=O)OC)CC[C@]3(C)[C@H](CC[C@@H]4[C@@]5(C)C/C(=C/c6cccc(I)c6)C(=O)C(C)(C)[C@@H]5CC[C@]43C)[C@@H]12,86.7% (inactive)
